Assay outcomes: PubChem, National Center for Advancing Translational Sciences (NCATS)
SMN2 splice up: increases expression of the SMN2 splice variant; Potency, µM (doses to about 46.1 µM), for inactives: top-dose activity change, positive = activation, hits mostly activators; 210,000 tested, 2.8% active; HEK293 SMN2-luciferase splicing reporter, luminescence, 30-36 h; AID 1458; further: % of control where 0% means no effect; nearly all actives have a fitted effect of over 55% in size
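qHTS luciferase splicing reporter: luminescence rises when SMN2 exon 7 is included in transfected HEK293 cells. Compound exposure lasted 30-36 h at 37C, with 4.5 mM final sodium butyrate as control, followed by a ONE-Glo read.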
ELG1 genotox: induces genotoxicity in HEK293T cells with luciferase-tagged ELG1; HEK293T ELG1-luciferase reporter, luminescence, 16 h; Potency, µM (titrated, usually from 46 µM), for the others: at the top dose activity change, positive = activation, hits mostly activators; 330,000 tested, 1.3% active; further: % of control where 0% means no effect; nearly all actives have a fitted effect of over 60% in size
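Reporter readout depends on ELG1 protein level, which increases with genetic stress. After 16 hr compound exposure at 37 °C, luciferase activity was quantified using ONE-Glo.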
Rab9 prom act: activators of Rab9 promoter | Huh7 Rab9 promoter-luciferase reporter, luminescence, 24 h | Potency, µM (titrated, usually from 9.22 µM), without a hit: at the highest dose activation, negative = inhibition, usual class: activators | 320,000 tested, 2.8% active | AID 485297; further: % of control where 0% means no effect; nearly all actives have a fitted effect of over 60% in size
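Measured in stably transfected Huh7 cells bearing a Rab9 promoter–luciferase construct: 24 h compound treatment at 37 °C, followed by luminescence detection.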
NPC1 prom act: activators of NPC1 promoter | 320,000 tested, 2.4% active | Potency, µM (titrated, usually from 9.22 µM), for inactives: top-dose activation, most hits filed as activators | Huh7 NPC1 promoter luciferase reporter, 24 h; further: % of control where 0% means no effect; nearly all actives have a fitted effect of over 60% in size
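In 1536-well qHTS, Huh7 cells harboring an NPC1 promoter–luciferase construct received compound for 24 h; activation was quantified by luminescence following luciferase reagent addition.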
FLuc counter: inhibits or activates purified firefly luciferase, miR-21 counter-screen | P08659 | purified FLuc, Km substrates, luminescence inhibition | Potency, µM (highest dose often 57.5 µM), for inactives: at the top dose activity change, negative = inhibition, most hits filed as inhibitors | 360,000 tested, 6.9% active;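 further: plate controls were vehicle for no effect and reference inhibitor for full effect; nearly all actives have a fitted effect of over 55% in size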
Target sequence (P08659 whole entry, looked up): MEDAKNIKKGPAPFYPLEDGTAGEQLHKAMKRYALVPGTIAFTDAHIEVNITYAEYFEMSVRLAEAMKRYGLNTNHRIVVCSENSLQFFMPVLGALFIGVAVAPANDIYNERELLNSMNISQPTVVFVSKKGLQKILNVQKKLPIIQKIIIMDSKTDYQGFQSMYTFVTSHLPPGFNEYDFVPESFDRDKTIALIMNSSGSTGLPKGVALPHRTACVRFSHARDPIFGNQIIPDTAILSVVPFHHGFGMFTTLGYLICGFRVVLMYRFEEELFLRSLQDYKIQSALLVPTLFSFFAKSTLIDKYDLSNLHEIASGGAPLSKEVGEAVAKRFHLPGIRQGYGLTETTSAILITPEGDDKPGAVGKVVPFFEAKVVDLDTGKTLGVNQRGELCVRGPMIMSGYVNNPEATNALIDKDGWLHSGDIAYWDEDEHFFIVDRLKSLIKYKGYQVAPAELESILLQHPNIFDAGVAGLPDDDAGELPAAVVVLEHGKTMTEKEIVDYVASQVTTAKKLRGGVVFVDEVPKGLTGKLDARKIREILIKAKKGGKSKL
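Purified P. pyralis luciferase, 10 nM final, with Km-level 10 uM D-luciferin and 10 uM ATP in 50 mM Tris acetate pH 7.5, 10 mM Mg acetate, 0.01% Tween-20, 0.05% BSA; 6-point qHTS titration about 60 µM downward; luminescence read.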
Numbers without * were called inactive; [ ] = dose if it differs, or a comment. A selection: hits, their analogues and other compounds. The true share with any hit is near 7.5%. The call rests on the fitted dose curve; in most records, active means well fitted curve in the direction sought with a large enough effect; inconclusive means small, poorly fitted or top-dose-only effect, or another doubt; inactive means no such curve, though single readings can be large; an effect the other way counts as inactive or inconclusive. Potency means the concentration at half of the fitted maximal effect.

Screening O=C(NC1CCCCCC1)C(=O)NC1CCCC1 returned SMN2 splice up 12.6µM*, ELG1 genotox 18.5%, Rab9 prom act 2.24µM*, NPC1 prom act inconclusive and FLuc counter inconclusive.
`COc1ccc2cc(-c3ccccc3)ncc2c1` gave ELG1 genotox 2.91µM*, Rab9 prom act 0.447µM*, NPC1 prom act 0.562µM* and FLuc counter 0.536µM*.
For CCOc1ccc(C2C(=O)N(C3CCCCC3)CC(=O)N2Cc2ccccc2OC)cc1OC (stereo not given) the results were FLuc counter -8.5%.
`O=C(O)CC[C@@H](C(=O)O)N1C(=O)[C@@H]2[C@@H]3CC[C@H](C3)[C@@H]2C1=O` gave SMN2 splice up -5.2%[9.22 µM].
O=C(CSc1nccn1Cc1ccccc1)NCc1ccccc1Cl was read as FLuc counter -1.0%.
Screening CC(=O)N1c2c(cc(Br)cc2S(=O)(=O)N2CCN(c3cccc(Cl)c3)CC2)CC1C (stereo not given) returned SMN2 splice up 5.0% and FLuc counter -9.7%.
For COc1cc(CNc2ccc(N3CCN(C(C)=O)CC3)cc2)ccc1OCc1ccccc1 the results were ELG1 genotox inconclusive, Rab9 prom act -7.6%, NPC1 prom act -1.7% and FLuc counter inconclusive.
`O=c1c2ccccc2nc(N/N=C/c2ccc(O)cc2)n1O` gave SMN2 splice up 12.7%, ELG1 genotox -0.6%, Rab9 prom act 0.0%, NPC1 prom act 0.5% and FLuc counter 2.39µM*.
CCN(CC(=O)NCc1ccc(F)cc1)C(=O)c1ccc(COc2ccccc2)cc1 was read as ELG1 genotox -0.6%, Rab9 prom act inconclusive, NPC1 prom act inconclusive and FLuc counter 16.9µM*.
For CC(=O)Nc1ccc2nc(NC(=O)CCc3ccccc3)sc2c1 the results were SMN2 splice up -0.9%, ELG1 genotox -1.9%, Rab9 prom act inconclusive, NPC1 prom act -1.5% and FLuc counter -16.4%.
`COc1ccc(CCNC(=O)c2ccc3c(c2)NC(=O)C(CSCc2cc(C)ccc2C)N3)cc1OC` (stereo not given) gave ELG1 genotox 5.3%, Rab9 prom act -0.1%, NPC1 prom act 1.9% and FLuc counter -0.4%.
For Cc1ccc(-c2cc(C(=O)NCc3cnn(C)c3C)c3cc(Br)ccc3n2)cc1 the results were SMN2 splice up 14.9%, ELG1 genotox 5.6%, Rab9 prom act 1.4%, NPC1 prom act 18.3% and FLuc counter 2.13µM*.
`Cc1cc(=O)[nH]c(-c2ccc(C(F)(F)F)cc2)n1` gave ELG1 genotox 0.1%, Rab9 prom act -7.3%, NPC1 prom act -6.2% and FLuc counter -12.9%.
For Cc1ccc(C(=O)Oc2oc(-c3ccccc3)nc2C=Nc2ccc(N(C)C)cc2)cc1 the results were SMN2 splice up 8.91µM*, ELG1 genotox inconclusive, Rab9 prom act inconclusive, NPC1 prom act inconclusive and FLuc counter 13.5µM*.
Cc1ccc2cc3cc(C(=O)N4CCN(c5ccc(Cl)cc5)CC4)oc3nc2c1 was read as SMN2 splice up 0.1% and FLuc counter 0.9%.
Screening CCOc1ccc(CCNC(=O)c2ccc3nc(N4CCC(C)CC4)sc3c2)cc1OCC returned SMN2 splice up -13.8% and FLuc counter -12.5%.
Screening CCOC(=O)N1CCN(C(=O)CNC(=O)c2nn(-c3ccc(OC)c(OC)c3)c(=O)c3ccccc23)CC1 returned ELG1 genotox -11.4%, Rab9 prom act 11.5%, NPC1 prom act -0.2% and FLuc counter 6.75µM*.
CNC(=O)N(O)C1N(NC(=O)Nc2cccc3ccccc23)C(=S)SC1(C)C (stereo not given) was read as SMN2 splice up 7.08µM*, ELG1 genotox 4.0%, Rab9 prom act -1.1%, NPC1 prom act -4.2% and FLuc counter -1.4%.
For c1ccc(Nc2nc(N3CCOCC3)nc(N3CCOCC3)n2)cc1 the results were SMN2 splice up 4.9%, ELG1 genotox -13.7%, Rab9 prom act -4.8%, NPC1 prom act -5.4% and FLuc counter -3.5%.
For O=C(Nc1ccc2c(c1)CCC2)c1ccc(Br)o1 the results were SMN2 splice up 12.6µM*, ELG1 genotox 6.51µM*, Rab9 prom act 3.16µM*, NPC1 prom act 3.55µM* and FLuc counter 6.75µM*.
